This is an account of results in PubChem BioAssay (Tox21).

Values joined by “and” are separate entries in the source; they are usually repeats but may differ in a detail not shown here. Equal entries are not always repeated. Records with an inconclusive call do not appear. The source holds several records for some structures; these can differ, active in one and inactive in another. Active and inactive are the calls of the source. Unless noted, the call rests on the fitted dose curve.

Assay [1] has as its target Androgen receptor (Homo sapiens) (UniProt P10275). Briefly: qHTS assay to identify small molecule agonists of the androgen receptor (AR) signaling pathway in the presence of an antagonist (AID 1259381). Further: nearly all actives have a fitted effect of over 15% in size. Further: potency means the concentration at half of the fitted maximal effect. In a few lines: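 Plated MDA-kb2 cells (3,000/well) were pre-incubated 5hr, given nilutamide (3.0uM final) or buffer, then dosed with compounds in DMSO at 15 concentrations. Luciferase activity was quantified by luminescence after 16hr at 37C.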
(qHTS replaces the single test concentration by a dilution series.)

A short description of assay [2]: qHTS assay to identify small molecule antagonists of the estrogen receptor beta (ER-beta) signaling pathway - cell viability counter screen (AID 1259382; active means well fitted curve in the direction sought with a large enough effect in the repeat runs; an effect the other way counts as inactive or inconclusive; further: nearly all actives have a fitted effect of over 55% in size; further: potency means the concentration at half of the fitted maximal effect). An outline of the steps:
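CellTiter-Glo ATP luminescence measured after the LiveBLAzer read in the same wells; ER-beta-UAS-bla HEK293T cells, 16 hr compound treatment with 1nM 17-beta-estradiol agonist at 37C, 5% CO2.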

Assay [3] addresses Estrogen receptor (Homo sapiens) (UniProt P03372). Briefly: qHTS assay to identify small molecule agonists of the estrogen receptor alpha (ER-alpha) signaling pathway in the presence of an antagonist (AID 1259383). Further: top concentration of the series differs between compounds; nearly all actives have a fitted effect of over 15% in size. An outline of the steps: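 Luminescent ERE-luciferase reporter, VM7Luc4E2 cells (endogenous ER-alpha); 10.0nM ICI-182,780 final; 15-point compound titration; 22hr at 37C; ONE-Glo, 30min RT.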

Assay [4] in a line: qHTS assay to identify small molecule agonists or antagonists of the thyroid stimulating hormone receptor (TSHR) signaling pathway - wild type cell line counter screen (AID 1259384). In a few lines:
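Wild-type HEK293 cells were plated 18 h at 37 C/5% CO2, pin-dosed with compound plus Ro20-1724 medium, held 30 min at room temperature, then given cAMP-d2 and anti-cAMP-cryptate; fluorescence was read after 1 h. Fifteen concentrations, triplicate.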

In assay [5] the target is Thyrotropin receptor (Homo sapiens) (UniProt P16473). Briefly: qHTS assay to identify small molecule antagonists of the thyroid stimulating hormone receptor (TSHR) signaling pathway (AID 1259385). Further: nearly all actives have a fitted effect of over 20% in size. An outline of the steps:
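TSHR-HEK293 cells were plated and held 18 h at 37C/5% CO2, then given compound plus Ro20-1724 and stimulated with TSH at 1.5 ng/mL final. After 30 min at room temperature, cAMP was detected with cAMP-d2/anti-cAMP-cryptate (1 h) by fluorescence.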

Assay [6] is described as follows: qHTS assay to identify small molecule agonists of the estrogen receptor alpha (ER-alpha) signaling pathway in the presence of an antagonist - cell viability counter screen (AID 1259386; active means well fitted curve in the direction sought with a large enough effect in the repeat runs; an effect the other way counts as inactive or inconclusive;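 further: series mostly up to about 92 µM; cells exposed to compounds for 22 h at 37 °C before the viability read; nearly all actives have a fitted effect of over 30% in size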). In a few lines:
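Using estrogen-depleted VM7Luc4E2 cells, the 15-concentration compound series was applied together with 10.0nM ICI-182,780 and incubated 22hr at 37C/5% CO2. Cell viability was then scored by CellTiter-Fluor.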

Assay [7] addresses Progesterone receptor (Homo sapiens) (UniProt P06401). Briefly: qHTS assay to identify small molecule antagonists of the progesterone receptor (PR) signaling pathway (AID 1346795; active means well fitted inhibition curve with a large enough effect in the signal ratio in the repeat runs, not every such curve was filed as active; the % refers to the signal ratio; further: potency means the concentration at half of the fitted maximal effect). In a few lines:
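Antagonist mode: compounds tested against 1 nM (final) promegestone stimulation in HEK293T cells expressing PR-UAS-bla reporter, 16 hr at 37C, 5% CO2; beta-lactamase activity detected via B/G FRET substrate after 2 hr at room temperature.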

Assay [8] in a line: qHTS assay to identify small molecule antagonists of the progesterone receptor (PR) signaling pathway - cell viability counter screen (AID 1346798; active means well fitted curve in the direction sought with a large enough effect in the repeat runs; an effect the other way counts as inactive or inconclusive; further: series mostly up to about 92 µM; nearly all actives have a fitted effect of over 50% in size). An outline of the steps: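 Counter screen for cytotoxicity: viability of PR-UAS-bla HEK293T cells was measured with CellTiter-Glo luminescence following 16 hr compound exposure in the presence of R5020.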
The nature of assay [9]: qHTS assay to identify small molecule agonists of the progesterone receptor (PR) signaling pathway - cell viability counter screen (AID 1346799). Further: nearly all actives have a fitted effect of over 45% in size. Further: potency means the concentration at half of the fitted maximal effect. In a few lines:
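Cells (PR-UAS-bla HEK293T) are plated at 3,000/well in 2% charcoal-stripped FBS medium, rested 6 hr, dosed and incubated 16 hr at 37C. CellTiter-Glo is then added and luminescence measured after 30 min at room temperature.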

Assay [10] concerns the target Progesterone receptor (Homo sapiens) (UniProt P06401). In words: qHTS assay to identify small molecule agonists of the progesterone receptor (PR) signaling pathway (AID 1346784). Further: nearly all actives have a fitted effect of over 30% in size. Further: potency means the concentration at half of the fitted maximal effect. In a few lines:
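Cells (PR-UAS-bla HEK 293T, GripTite) were plated in assay medium containing 2% charcoal-stripped FBS and incubated 6 hr. Test compounds in DMSO were added for 16 hr at 37C. FRET substrate was then loaded for 2 hr at room temperature before fluorescence reading.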

Sequence of Progesterone receptor (Homo sapiens) (P06401 whole entry, looked up): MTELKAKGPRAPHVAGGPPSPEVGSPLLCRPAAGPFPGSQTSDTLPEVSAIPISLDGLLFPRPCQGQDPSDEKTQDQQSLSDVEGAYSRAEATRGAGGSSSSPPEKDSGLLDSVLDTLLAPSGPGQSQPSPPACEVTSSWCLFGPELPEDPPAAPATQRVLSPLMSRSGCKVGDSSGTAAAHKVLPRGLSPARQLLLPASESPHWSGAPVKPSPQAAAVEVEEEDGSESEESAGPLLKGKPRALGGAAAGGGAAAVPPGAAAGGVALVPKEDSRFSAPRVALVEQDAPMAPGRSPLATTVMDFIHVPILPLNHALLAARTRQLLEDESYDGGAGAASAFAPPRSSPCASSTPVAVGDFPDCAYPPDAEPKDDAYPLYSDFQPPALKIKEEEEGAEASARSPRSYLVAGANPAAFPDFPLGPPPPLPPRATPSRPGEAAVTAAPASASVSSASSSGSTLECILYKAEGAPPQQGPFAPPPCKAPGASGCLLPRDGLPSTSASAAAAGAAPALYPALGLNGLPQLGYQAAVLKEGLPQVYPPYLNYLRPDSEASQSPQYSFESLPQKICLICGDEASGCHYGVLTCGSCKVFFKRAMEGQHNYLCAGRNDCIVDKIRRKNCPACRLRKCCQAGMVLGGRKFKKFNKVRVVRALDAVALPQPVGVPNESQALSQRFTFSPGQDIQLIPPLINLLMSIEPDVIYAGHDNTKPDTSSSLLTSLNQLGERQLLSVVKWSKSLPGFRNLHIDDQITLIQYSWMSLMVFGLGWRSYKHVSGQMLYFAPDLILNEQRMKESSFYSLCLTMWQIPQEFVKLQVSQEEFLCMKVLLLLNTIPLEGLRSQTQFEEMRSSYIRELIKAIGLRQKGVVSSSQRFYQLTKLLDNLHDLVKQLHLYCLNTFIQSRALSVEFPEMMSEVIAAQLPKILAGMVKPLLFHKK
Sequence of Androgen receptor (Homo sapiens) (P10275 whole entry, looked up): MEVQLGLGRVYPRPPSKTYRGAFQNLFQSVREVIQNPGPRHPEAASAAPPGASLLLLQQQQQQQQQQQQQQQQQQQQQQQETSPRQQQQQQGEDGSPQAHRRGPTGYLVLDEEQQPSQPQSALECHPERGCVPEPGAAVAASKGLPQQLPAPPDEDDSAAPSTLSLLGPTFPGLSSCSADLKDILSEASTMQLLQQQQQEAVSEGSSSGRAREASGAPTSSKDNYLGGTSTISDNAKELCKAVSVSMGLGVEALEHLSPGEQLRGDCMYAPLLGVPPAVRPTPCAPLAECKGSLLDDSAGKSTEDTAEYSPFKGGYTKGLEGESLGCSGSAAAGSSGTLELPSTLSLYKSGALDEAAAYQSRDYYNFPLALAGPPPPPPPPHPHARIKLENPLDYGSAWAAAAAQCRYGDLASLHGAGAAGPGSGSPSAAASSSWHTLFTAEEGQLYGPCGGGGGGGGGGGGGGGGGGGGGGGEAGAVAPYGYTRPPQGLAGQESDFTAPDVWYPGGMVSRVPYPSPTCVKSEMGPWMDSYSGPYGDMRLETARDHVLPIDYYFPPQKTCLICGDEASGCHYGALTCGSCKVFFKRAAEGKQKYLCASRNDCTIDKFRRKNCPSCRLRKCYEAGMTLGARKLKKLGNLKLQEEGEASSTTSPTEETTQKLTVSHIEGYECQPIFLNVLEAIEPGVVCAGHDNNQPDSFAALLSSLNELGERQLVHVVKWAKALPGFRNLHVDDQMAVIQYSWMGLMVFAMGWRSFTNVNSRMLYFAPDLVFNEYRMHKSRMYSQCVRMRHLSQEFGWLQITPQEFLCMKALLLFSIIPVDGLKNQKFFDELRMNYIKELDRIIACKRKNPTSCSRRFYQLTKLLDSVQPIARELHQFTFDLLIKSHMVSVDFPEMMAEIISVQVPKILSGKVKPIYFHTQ
Sequence of Estrogen receptor (Homo sapiens) (P03372 whole entry, looked up): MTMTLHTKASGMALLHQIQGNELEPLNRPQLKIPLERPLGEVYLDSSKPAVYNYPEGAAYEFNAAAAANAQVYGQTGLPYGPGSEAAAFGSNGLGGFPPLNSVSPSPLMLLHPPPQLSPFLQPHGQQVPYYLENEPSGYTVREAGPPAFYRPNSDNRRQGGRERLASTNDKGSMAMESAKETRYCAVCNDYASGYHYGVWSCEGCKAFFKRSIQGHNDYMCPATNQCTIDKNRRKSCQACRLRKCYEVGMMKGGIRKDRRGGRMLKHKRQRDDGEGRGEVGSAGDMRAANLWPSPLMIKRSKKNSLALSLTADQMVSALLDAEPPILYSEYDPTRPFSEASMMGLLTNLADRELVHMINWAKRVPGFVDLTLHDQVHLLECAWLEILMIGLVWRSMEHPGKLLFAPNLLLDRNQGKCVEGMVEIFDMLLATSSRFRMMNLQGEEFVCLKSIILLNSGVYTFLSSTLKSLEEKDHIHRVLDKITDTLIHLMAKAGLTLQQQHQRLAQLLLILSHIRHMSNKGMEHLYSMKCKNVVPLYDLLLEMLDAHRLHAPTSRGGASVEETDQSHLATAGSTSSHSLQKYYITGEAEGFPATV
Sequence of Thyrotropin receptor (Homo sapiens) (P16473 whole entry, looked up): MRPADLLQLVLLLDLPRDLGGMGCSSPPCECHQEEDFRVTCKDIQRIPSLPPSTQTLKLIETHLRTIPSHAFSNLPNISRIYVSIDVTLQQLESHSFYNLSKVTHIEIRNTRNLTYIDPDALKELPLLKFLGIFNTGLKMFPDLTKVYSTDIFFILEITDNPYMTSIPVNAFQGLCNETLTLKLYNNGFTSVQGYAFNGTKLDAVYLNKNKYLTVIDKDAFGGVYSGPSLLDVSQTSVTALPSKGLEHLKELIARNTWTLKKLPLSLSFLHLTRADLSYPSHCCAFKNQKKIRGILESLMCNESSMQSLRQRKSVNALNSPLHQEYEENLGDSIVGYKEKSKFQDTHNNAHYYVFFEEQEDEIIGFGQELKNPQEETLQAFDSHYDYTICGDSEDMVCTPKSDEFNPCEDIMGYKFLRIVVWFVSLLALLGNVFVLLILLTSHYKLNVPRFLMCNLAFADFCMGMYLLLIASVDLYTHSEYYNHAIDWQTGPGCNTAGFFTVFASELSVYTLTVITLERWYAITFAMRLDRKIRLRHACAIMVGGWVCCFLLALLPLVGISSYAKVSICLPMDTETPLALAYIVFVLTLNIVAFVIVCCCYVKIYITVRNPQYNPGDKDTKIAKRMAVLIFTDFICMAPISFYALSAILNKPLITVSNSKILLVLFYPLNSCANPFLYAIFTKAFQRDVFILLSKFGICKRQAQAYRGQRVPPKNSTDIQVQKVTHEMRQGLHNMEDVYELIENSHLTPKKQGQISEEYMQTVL

For `c1ccc2c(c1)ccc1ccccc12`, the Potency entry in [1], in assay [2], in assay [3], in assay [5], in [6] and in assay [7] was “inactive” each time. Also, the Potency result in [8] and in [9] was “inactive” in each case. Further, in [4], the outcome was inactive.

As for `C#CCN(C)Cc1ccccc1`, the Potency entry in [2], in assay [3], in assay [5], in assay [6], in [10] and in assay [7] was “inactive” in each case. Moreover, the Potency entry in assay [8] and in [9] was “inactive” in each case. In addition, the compound was called inactive in assay [4].

On to `CCN(CC)c1ccc(C(=O)c2ccccc2C(=O)O)c(O)c1`, for which the Potency result in assay [2], in assay [3], in assay [5], in [6], in assay [10] and in [7] was “inactive” throughout. Also, the Potency entry in assay [8] and in [9] was “inactive” in each case. The outcome in [4] was inactive.

With `C=C(C)C(=O)O[C@H]1C[C@@H]2CC[C@@]1(C)C2(C)C`, the Potency in assay [2] is 7.65 µM (active) and inactive; in [7], 2.71 µM (active) and inactive; in assay [9], 8.58 µM (active) and inactive. The Potency result in assay [3], in assay [5], in assay [6] and in assay [10] was “inactive” in each case. Also, in assay [4], the result was inactive.

Consider `CC1CCC(C(C)C)C(O)C1` (stereo unspecified), for which the Potency entry in [1], in [2], in assay [5], in assay [6], in assay [10] and in assay [7] was “inactive” each time. The Potency entry in assay [8] and in assay [9] was “inactive” throughout. Moreover, the compound was called inactive in [4].

As to `CC(O)COCC(C)O` (stereo unspecified), the Potency entry in [2], in assay [3], in assay [5], in assay [6], in assay [10] and in assay [7] was “inactive” in each case. Also, the Potency entry in assay [8] and in assay [9] was “inactive” in each case. Further, the compound was classed as inactive in assay [4].

Take `FC(F)(F)c1ccc(Cl)c(Cl)c1`: the Potency result in assay [1], in assay [2], in assay [3], in assay [5], in [6] and in assay [10] was “inactive” throughout. In addition, the Potency result in assay [8] and in assay [9] was “inactive” each time. For the same compound, the call in assay [4] was inactive.

As to `CCCCCCCC(=O)OC`, the Potency result in assay [2], in [3], in assay [5], in [6], in assay [10] and in assay [7] was “inactive” throughout. In addition, the Potency result in assay [8] and in assay [9] was “inactive” throughout. The result in assay [4] was inactive.

As to `OCCOCCOCCO`, the Potency entry in [1], in [2], in [3], in assay [5], in assay [6] and in [10] was “inactive” each time. Moreover, the Potency entry in [7], in assay [8] and in [9] was “inactive” in each case. Besides, in assay [4], the call was inactive.

`C[C@H]1C[C@@H]2[C@H]([C@@H](O)C[C@@]3(C)[C@H]2CC[C@]3(O)C(=O)CO)[C@@]2(C)C=CC(=O)C=C12`: the Potency in assay [1] is 54.5 nM (active) and 59.6 nM (active); in assay [10] it was 48.6 µM (active). Moreover, the Potency entry in assay [2], in [6], in assay [8] and in [9] was “inactive” each time.

With `COc1ccc(NC(C)=O)cc1N`, the Potency entry in assay [2], in [3], in assay [5], in [6], in [10] and in assay [7] was “inactive” throughout. In addition, the Potency entry in [8] and in assay [9] was “inactive” each time. Moreover, in assay [4], the result was inactive.

Regarding `CCCCN(CCCC)CCCC`, the Potency entry in assay [2], in assay [3], in assay [5], in assay [6], in assay [10] and in [7] was “inactive” throughout. Further, the Potency result in [8] and in assay [9] was “inactive” throughout. The compound was called inactive in assay [4].

Turning to `O=P(OC(CCl)CCl)(OC(CCl)CCl)OC(CCl)CCl`, the Potency entry in assay [2], in assay [3], in [5], in assay [6], in [10] and in [8] was “inactive” each time. For the same compound, in [4], the compound was classed as inactive. Further, the Potency in assay [7] was 6.82 µM (active) and 7.7 µM (active).

On to `CCCCCC1=CCCC1=O`, for which the Potency result in assay [2], in assay [3], in assay [5], in assay [6], in [10] and in assay [8] was “inactive” each time. For the same compound, the Potency entry in assay [9] was “inactive”. For the same compound, in assay [4], the outcome was inactive.

For the compound `N[C@@H](Cc1cc(I)c(Oc2cc(I)c(O)c(I)c2)c(I)c1)C(=O)O`, the Potency result in [2], in assay [5], in [6], in [10], in [7] and in [8] was “inactive” each time. In [4], the compound was classed as inactive.

As for `OCc1cccnc1`, the Potency result in assay [2], in assay [3], in [6], in [7], in assay [8] and in assay [9] was “inactive” throughout.

Regarding `COc1cc(Cc2cnc(N)nc2N)cc(OC)c1OC`, the Potency result in assay [2], in [3], in assay [5], in assay [6], in assay [8] and in assay [9] was “inactive” throughout. Also, the call in assay [4] was inactive. Moreover, the Potency in assay [10] is 5.43 µM (active) and inactive.

As to `C/C=C1/CC2C=CC1C2` (stereo unspecified), the Potency result in assay [2], in assay [3], in assay [6], in assay [8] and in [9] was “inactive” each time.

In the case of `O=c1[nH]c(=O)n([C@H]2C[C@H](O)[C@@H](CO)O2)cc1Br`, the Potency entry in assay [2], in [3], in assay [5], in [6], in assay [8] and in [9] was “inactive” each time. Moreover, the compound was called inactive in assay [4].

Take `CCCCOC(=O)COc1ccc(Cl)cc1Cl`: the Potency entry in assay [2], in assay [5], in assay [6], in assay [10], in assay [7] and in assay [8] was “inactive” in each case. The Potency result in assay [9] is “inactive”. Besides, in assay [4], the compound was classed as inactive.

For the compound `CCc1ccc(CCOc2ccc(CC3SC(=O)NC3=O)cc2)nc1` (stereo unspecified), the Potency entry in [2], in assay [3], in assay [6], in [10] and in assay [9] was “inactive” throughout.

With `O=[N+]([O-])c1ccc(/C=C/c2ccc([N+](=O)[O-])cc2S(=O)(=O)O)c(S(=O)(=O)O)c1`, the Potency result in assay [2], in [3], in [6], in assay [7], in assay [8] and in [9] was “inactive” throughout.

As to `CCCCCOC(C)=O`, the Potency entry in [2], in assay [3], in assay [5], in [6], in assay [8] and in [9] was “inactive” in each case. In [4], the call was inactive.

On to `CCCCCCOCCO`, for which the Potency result in assay [2], in assay [3], in assay [6], in assay [10], in assay [7] and in assay [8] was “inactive” throughout. Also, the Potency result in [9] is “inactive”.

Take `CC(=O)CC(=O)Nc1ccccc1C`: the Potency entry in assay [2], in [3], in assay [5], in assay [6], in [10] and in assay [8] was “inactive” in each case. In addition, the Potency result in [9] is “inactive”. For the same compound, the compound was called inactive in assay [4].

`CCCCCCCCCC`: the Potency entry in [2], in assay [3], in [5], in [6], in assay [7] and in assay [8] was “inactive” each time. Also, the Potency result in assay [9] was “inactive”. The compound was called inactive in [4].

`Cc1cnc(C(=O)NCCc2ccc(S(=O)(=O)NC(=O)NC3CCCCC3)cc2)cn1`: the Potency entry in assay [2], in assay [3], in assay [5], in assay [6], in assay [10] and in assay [8] was “inactive” throughout. Further, in assay [9], the Potency entry was “inactive”. Moreover, the result in assay [4] was inactive.
